The list is not random: actives were taken first. Their share in the collection is about 8.1%.
Gal4-VP16 FLuc: VP16 counterscreen qHTS for inhibitors of ROR gamma transcriptional activity; hit rate 3.5% among 310,000; Potency, µM (doses to about 53.6 µM), inactives show at the highest dose activity, negative = inhibition, hits mostly inhibitors; Drosophila S2 Gal4-VP16 UAS-luciferase, luminescence, 20 h;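 also: Gal4-VP16 expression switched on by copper sulfate through the metallothionein promoter; % is scaled to controls: 0 for no effect and ±100 for the full control effect; nearly all actives have a fitted effect of over 50% in size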
Sfp PPTase inh: qHTS Assay for Inhibitors of Bacillus subtilis Sfp phosphopantetheinyl transferase (PPTase); Biochemical Sfp PPTase activity, qHTS; Potency, µM, for inactives: largest response in the series, negative = inhibition, hits mostly inhibitors; hit rate 3.5% among 310,000;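 also: the enzyme is Sfp with the accession as filed and its product quenches rhodamine fluorescence; 0% = enzyme reaction without inhibitor and -100% = no enzyme wells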
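Buffer: 50 mM Hepes-Na pH 7.6, 10 mM MgCl2, 0.01% Nonidet P-40, 0.01% BSA. Enzyme 15 nM, pre-exposed to compound 15 min; substrates then added and fluorescence change tracked over 30 min.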
ClpP mod: qHTS Assay for Activators of ClpP; ATP-dependent Clp protease proteolytic subunit (Bacillus subtilis (strain 168)), P80244; purified B. subtilis ClpP, FRET peptide cleavage, 20 min; Potency, µM (highest dose often 57.5 µM), for the others: at the top dose activity change, negative = active; hit rate 1.9% among 340,000; AID 651965, 2013; active = well fitted falling curve with a large enough effect; inconclusive = small, poorly fitted or top-dose-only effect; inactive = no such curve, though single readings can be large or run the other way; also: the source files actives as falling curves though it sought activators and does not explain the sign; nearly all actives have a fitted effect of over 65% in size
Target sequence (P80244 whole entry, looked up): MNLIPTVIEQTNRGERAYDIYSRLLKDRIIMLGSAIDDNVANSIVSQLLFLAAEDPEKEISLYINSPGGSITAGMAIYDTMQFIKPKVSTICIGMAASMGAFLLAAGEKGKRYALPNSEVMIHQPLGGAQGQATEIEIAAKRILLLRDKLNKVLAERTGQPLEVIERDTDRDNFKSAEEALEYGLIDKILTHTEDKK
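Buffer: 100 mM Tris/HCl pH8, 100 mM KCl, 0.05% low protease BSA, 2.5% glycerol, 0.01% Tween-20. ClpP 10 microg/mL final; 20 min RT; delta FRET normalized to ADEP and DMSO controls.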
PINK1 modulator: A Quantitative High throughput Screen to Identify Chemical Modulators of PINK1 Expression | PINK1 immunofluorescence, high-content cytometry, 24 h | Potency, µM (highest dose often 76.6 µM), for the others: top-dose activation (PINK1 increase), actives largely listed as activators | hit rate 0.2% among 410,000 | AID 624263, 2012; active = well fitted activation curve with a large enough effect; inconclusive = small, poorly fitted or top-dose-only effect; cell line not stated here; also: % of control where 0% means no effect; nearly all actives have a fitted effect of over 65% in size
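Stable cell line treated 24 h with compounds at 5 concentrations (CCCP controls), then fixed and immunostained for PINK1 plus nuclear and cell stains; PINK1 immunofluorescence quantified by laser-scanning microplate cytometry.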
Epigenetic reg: Quantitative High-Throughput Screen for Regulators of Epigenetic Control. murine LDR cells, GFP reporter derepression, 30 h. Potency, µM (highest dose often 53.9 µM), without a hit: at the highest dose GFP activation, usual class: activators. hit rate 0.2% among 280,000; also: % of control where 0% means no effect; nearly all actives have a fitted effect of over 60% in size
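Derepression of a silenced CMV-GFP reporter in murine LDR cells is scored by enumerating GFP-positive cells with a laser-scanning microplate cytometer after 30 hours of treatment at 37 C.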
RORgamma inh: qHTS for inhibitors of ROR gamma transcriptional activity; Potency, µM (series often up to 53.6 µM), for the others: at the top dose activity change, negative = inhibition, usual class: inhibitors; Nuclear receptor ROR-gamma (Mus musculus), P51450; hit rate 5.4% among 310,000; Drosophila S2 Gal4-RORgamma UAS-luciferase reporter, 20 h; also: % is scaled to controls: 0 for no effect and ±100 for the full control effect; nearly all actives have a fitted effect of over 60% in size
Target sequence (P51450 whole entry, looked up, the tested form may be a part): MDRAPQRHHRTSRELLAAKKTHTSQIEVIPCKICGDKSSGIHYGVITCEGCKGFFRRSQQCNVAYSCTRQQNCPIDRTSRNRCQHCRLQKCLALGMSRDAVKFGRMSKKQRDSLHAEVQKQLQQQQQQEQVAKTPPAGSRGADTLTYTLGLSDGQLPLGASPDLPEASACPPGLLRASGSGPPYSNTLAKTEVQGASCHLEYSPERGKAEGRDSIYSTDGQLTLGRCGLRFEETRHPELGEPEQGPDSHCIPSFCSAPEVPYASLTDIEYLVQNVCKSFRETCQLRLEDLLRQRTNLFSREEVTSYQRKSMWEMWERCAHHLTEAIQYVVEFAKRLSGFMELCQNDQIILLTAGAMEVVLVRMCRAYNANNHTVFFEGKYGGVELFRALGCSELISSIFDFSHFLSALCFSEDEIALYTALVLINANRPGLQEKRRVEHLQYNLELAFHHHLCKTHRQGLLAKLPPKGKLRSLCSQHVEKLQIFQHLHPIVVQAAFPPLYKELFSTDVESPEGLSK
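Luciferase reporter read in Schneider cells carrying Gal4-RORγ (mouse) and UAS-Photinus luciferase; cells given compound 1 h before 700 uM copper sulfate induction, then incubated 20 h at ambient temperature.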
* = called active by the depositor; u = inconclusive; x = no result shown; ! = not confirmed by another sample; [ ] = another dose, or the depositor's remark. Unless noted, calls follow the shape of the dose curve; as a rule, active = well fitted curve in the direction sought with a large enough effect; inconclusive = small, poorly fitted or top-dose-only effect, or another doubt; inactive = no such curve, though single readings can be large; an effect the other way counts as inactive or inconclusive. Potency is read from the fitted curve at half-maximal effect.

SMILES	Gal4-VP16 FLuc	Sfp PPTase inh	ClpP mod	PINK1 modulator	Epigenetic reg	RORgamma inh
Nc1cccc(-c2nc3ccc(C(=O)c4ccccc4)cc3[nH]2)c1	-19%	3%	-7%	2%	x	-22%
NS(=O)(=O)c1ccc(NC(=S)NCc2ccc(F)cc2)cc1	1%	u	x	0%	2%	15%
O=C(/C=C/c1ccco1)N1CCN(S(=O)(=O)c2cccs2)CC1	1%	16µM*	x	-1%	1%	1%
CCOC(=O)N1CCC(=NNC(=O)c2cc3ccccc3cc2O)CC1	u	2%	-1%	18%	-1%	13µM*
Cc1cccc(-n2c(CCn3nc(C)c([N+](=O)[O-])c3C)n[nH]c2=S)c1	-11%	-3%	0%	11µM*	0%	13µM*
Cc1cccc(CN2CCN(C(=S)Nc3ccccc3)CC2)c1	u	1%	1%	-1%	0%	4µM*
S=c1nccc(-c2ccc3c(c2)CCO3)[nH]1	6.3µM*	-24%	x	2%	-1%	3.2µM*
COc1ccccc1N1CCN(c2cc(C)nc3nncn23)CC1	x	x	-2%	0%	7%	x
CC(=O)Nc1ccc(/C=N/Nc2nc3ccccc3s2)cc1	3%	-8%	-16%	1%	0%	-9%
CCNC(=S)Nc1sc2c(c1C#N)CCC(C)C2 (stereo unspecified)	u	-19%	-6%	2%	1%	11µM*
Cc1cccc(C2=NOC(=O)/C2=C\c2ccccc2F)c1	x	x	-12%	-1%	x	x
CCc1ccccc1N(CC)C(=O)c1cc2c(s1)-c1ccccc1SC2	x	x	14µM*	2%	-3%	x
COc1ccc(CN(CCN(C)C)c2ncccn2)cc1	3%	14%	x	x	-1%	8%
S=C(NCCCc1ccccc1)NC1CCCCC1	7.1µM*	13%	-1%	3%	x	4.5µM*
Cc1noc(-c2ccc(-c3noc(-c4cccc(F)c4)n3)cc2)n1	x	x	0%	0%	0%	x
COc1cc(OC)cc(C(=O)Nc2cc(-c3nc4cccnc4s3)ccc2C)c1	x	x	2%	0%	1%	x
COc1cccc(-c2cn3nc(C)c(C)nc3n2)c1	-7%	u	-13%	0%	0%	-43%
COCCN1C(=O)c2oc3ccccc3c(=O)c2C1c1ccc(C(=O)OC)cc1 (stereo unspecified)	-10%	-5%	-1%	3%	1%	4%
Cc1cc(C)nc(N=Nc2c(O)n(Cc3ccc(Cl)cc3)c3ccccc23)n1	3.5µM*	-2%	-1%	3%	-3%	5.6µM*
COc1cccc(O)c1O	u	20µM*	x	0%	-1%	u
Fc1cccc(NC(=S)NNc2ccccc2)c1	2.2µM*	2%	-2%	-2%	x	1.3µM*
Cc1ccc2cccc(NC(=S)NC(=O)c3ccccc3)c2n1	7.9µM*	u	3%	2%	0%	1.8µM*
CCOc1ccc2nc(N(Cc3cccnc3)C(=O)c3ccco3)sc2c1	x	x	4%	16%	9%	x
O=C(c1ccco1)N1CCN(C(c2ccccc2)c2nnnn2Cc2cccs2)CC1 (stereo unspecified)	-5%	79µM*	2%	-2%	-2%	u
O=C(NC(=S)Nn1cnnc1)c1ccccc1	x	x	1%	0%	x	x
SMILES	Gal4-VP16 FLuc	Sfp PPTase inh	ClpP mod	PINK1 modulator	Epigenetic reg	RORgamma inh
OCCNc1ncnc2c1c(-c1ccccc1)c(-c1ccccc1)n2Cc1ccco1	16%	-27%	28µM*	-3%	7%	-32%
Cc1ccc(NC(=O)CC2S/C(=N/N=C/C=C/c3ccccc3)NC2=O)cc1Cl (stereo unspecified)	4µM*	-2%	-2%	u	-1%	4µM*
COc1ccc(CNC(=O)c2sc3nc4n(c(=O)c3c2C)CCCC4)cc1	x	x	-4%	0%	u	x
Cc1oc(-c2ccccc2NC(=O)c2ccccn2)nc1CNC(=O)c1cccc(C#CC(C)(C)O)c1	x	x	x	-1%	x	x
O=S(c1ccccc1)c1ccc2nnnn2n1 (stereo unspecified)	x	x	x	x	-2%	x
COc1ccc(-c2csc(N3C(=N)SCC3=O)n2)cc1	u	-19%	1%	-1%[38.3 µM]	1%	4µM*
O=C(NCc1ccco1)c1ccc2c(c1)N(Cc1ccccc1F)C(=O)c1ccccc1S2=O (stereo unspecified)	x	x	-2%	0%	-1%	x
Cc1ccc(-n2c(=S)[nH]c3c(oc4ccccc43)c2=O)cc1	-5%	-9%	-3%	1%	8%	90%
C(=N\Nc1nc2ccccc2[nH]1)/c1cccc2nccnc12	5.6µM*	10%	x	1%	4%	1µM*
COc1cccc(/C=N/Nc2nc(N3CCCC3)nc(N3CCCC3)n2)c1O	u	0%	-1%	5%[38.3 µM]	0%	10µM*
CCOC(=O)c1c(-c2ccc(C)cc2)csc1NC(=O)/C(C#N)=C/c1ccc(O)c(OC)c1	-18%	1%	x	0%	11µM*	32%
CCc1noc(C)c1C(=O)Nc1nc2c(C)cc(C)cc2s1	x	x	-19%	3%	x	x
CCOc1ccc(-c2cc(NC(=O)c3cccc(Cl)c3)c(C(=O)OC)s2)cc1	x	x	-12%	0%	5%	x
Cc1cccc(N2CCN(C(=O)CCCCCn3c(=S)[nH]c4ccc(N5CCOCC5)cc4c3=O)CC2)c1C	11µM*	9%	0%	0%	x	7.1µM*
CC(C)(C)OC(=O)N/N=C/c1cc(N=Nc2ccccc2)ccc1O	5.6µM*	21%	-6%	12%	0%	4µM*
O=C(Nc1cc(C(F)(F)F)ccc1Cl)c1cc(-c2ccc3c(c2)OCCO3)on1	x	x	u	0%	-2%	x
CN(C)c1ccc(/C=C2\C=Nc3ccccc32)cc1	x	x	-12%	0%	x	x
O=S1(=O)N=C(N/N=C/c2ccccn2)c2ccccc21	u	6%	-8%	-2%	-1%	u
CCOc1ccccc1-c1c2cc(O)c(=O)cc-2oc2cc(O)c(O)cc12	18µM*	32µM*	-2%	11%	2%	u
COC(=O)c1ccccc1NC(=O)NCc1ccccn1	-3%	32%	28µM*	2%	0%	u
O=C(COc1ccccc1)NNc1nc2c(F)cccc2s1	-2%	25%	x	-2%	u	5µM*

Screening results (PubChem BioAssay)
